Measurements as given in the supplement of paper PMC10849652.
The full data set covers some 7,900 targets. This sample favours those with a hit. About 0.6% of all pairs of compound and target were hits. A number with no mark means an inactive call.

How the values were obtained:
Test in all cases: log2 fold change, soluble protein after heating vs DMSO (PISA); higher = thermal stabilisation; K562 cells, 10 uM, 30 min; active = over 0.2 and 3.5 SD of the protein, either way, in both replicates (recomputed)
erlotinib = compound: C#Cc1cccc(Nc2ncnc3cc(OCCOC)c(OCCOC)cc23)c1 [erlotinib]
How it was run: (§1)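 K562 cells at 2×10^6 cells/mL were treated for 30 min with 10 μM compound, and aliquots were heated for 3 min over 48°C-58°C before pooling. Extraction used PBS with 0.5% NP-40 at 4°C, and soluble protein was the supernatant after 21,000xg for 90 min, measured by TMTpro 16plex LC-MS/MS with channel sums equalised. Thermal stability values, relative to control samples and from duplicates, are log2 fold changes.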

[1] = compound: C/C(=N\NC(=O)C1=CC(=CC=C1)S(=O)(=O)N2CCOCC2)/C3=C(C=CC(=C3)Cl)O
How it was run: as §1

[2] = compound: C1=CC(=C(C=C1Cl)C2=NC3=NC=CN=C3C(=N2)NC4=CC=NC=C4)F
How it was run: as §1

[3] = compound: C1=CC(=CC=C1C2=NC3=C(N2)C=C(C=C3)C(=O)N)OC4=CC=C(C=C4)Cl
How it was run: as §1

[4] = compound: C1=CC2=C(C=CC(=C2)/C=C\3/C(=O)NC(=NCC4=CC=CS4)S3)N=C1
How it was run: as §1

[5] = compound: C1=CC2=NC=CN=C2C=C1/C=C/3\C(=O)NC(=O)S3
How it was run: as §1

[6] = compound: C1=CC=C(C=C1)C2=NC(=C(N2)C3=CC=NC=C3)C4=CC(=C(C=C4)Cl)O
How it was run: as §1

[7] = compound: C1=CC=C2C(=C1)C3=NNC4=CC=CC(=C43)C2=O
How it was run: as §1

[8] = compound: C1CCN(C1)C(=O)NC2=CC=CC(=C2)NC3=NC=C(C(=N3)NCCC4=CN=CN4)Br
How it was run: as §1

[9] = compound: C1CN(CCC1(CC2=CC=C(C=C2)Cl)N)C3=NC=NC4=C3C=CN4
How it was run: as §1

UniProt Q9NQG5, sequence (Q9NQG5 whole entry, looked up): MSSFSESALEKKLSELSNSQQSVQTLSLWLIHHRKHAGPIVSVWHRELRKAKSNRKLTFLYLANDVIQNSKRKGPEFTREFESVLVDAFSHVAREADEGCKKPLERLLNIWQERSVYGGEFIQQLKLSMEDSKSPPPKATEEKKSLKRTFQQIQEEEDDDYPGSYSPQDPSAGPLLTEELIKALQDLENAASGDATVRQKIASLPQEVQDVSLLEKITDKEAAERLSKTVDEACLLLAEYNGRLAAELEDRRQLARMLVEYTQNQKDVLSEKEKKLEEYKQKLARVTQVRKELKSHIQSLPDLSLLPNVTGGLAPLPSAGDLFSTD
UniProt Q9BY42, sequence (Q9BY42 whole entry, looked up): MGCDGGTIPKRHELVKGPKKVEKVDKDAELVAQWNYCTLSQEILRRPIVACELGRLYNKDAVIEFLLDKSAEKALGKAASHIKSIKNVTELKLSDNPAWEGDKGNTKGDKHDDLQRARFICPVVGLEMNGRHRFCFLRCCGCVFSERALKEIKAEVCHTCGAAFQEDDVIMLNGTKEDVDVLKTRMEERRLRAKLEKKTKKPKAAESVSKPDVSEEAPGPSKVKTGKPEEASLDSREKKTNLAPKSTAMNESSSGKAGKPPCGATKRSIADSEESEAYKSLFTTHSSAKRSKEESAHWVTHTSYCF
UniProt P04049, sequence (P04049 whole entry, looked up): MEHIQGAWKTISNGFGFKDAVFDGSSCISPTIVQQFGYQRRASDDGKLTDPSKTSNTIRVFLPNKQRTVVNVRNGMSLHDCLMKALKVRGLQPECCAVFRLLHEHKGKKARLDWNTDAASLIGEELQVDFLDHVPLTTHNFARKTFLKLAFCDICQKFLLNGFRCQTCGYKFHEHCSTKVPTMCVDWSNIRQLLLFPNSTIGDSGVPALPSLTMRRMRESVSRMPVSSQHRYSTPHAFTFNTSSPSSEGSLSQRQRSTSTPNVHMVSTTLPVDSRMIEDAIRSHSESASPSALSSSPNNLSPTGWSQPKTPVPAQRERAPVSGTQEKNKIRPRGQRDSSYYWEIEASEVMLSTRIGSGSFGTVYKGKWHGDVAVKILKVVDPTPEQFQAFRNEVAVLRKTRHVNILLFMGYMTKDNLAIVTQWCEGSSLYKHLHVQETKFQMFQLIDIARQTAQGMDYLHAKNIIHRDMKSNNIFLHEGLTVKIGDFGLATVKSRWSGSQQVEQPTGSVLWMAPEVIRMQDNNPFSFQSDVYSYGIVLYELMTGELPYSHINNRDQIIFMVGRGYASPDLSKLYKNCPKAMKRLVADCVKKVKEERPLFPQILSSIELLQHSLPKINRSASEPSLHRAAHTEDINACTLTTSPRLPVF
UniProt Q13530, sequence (Q13530 whole entry, looked up): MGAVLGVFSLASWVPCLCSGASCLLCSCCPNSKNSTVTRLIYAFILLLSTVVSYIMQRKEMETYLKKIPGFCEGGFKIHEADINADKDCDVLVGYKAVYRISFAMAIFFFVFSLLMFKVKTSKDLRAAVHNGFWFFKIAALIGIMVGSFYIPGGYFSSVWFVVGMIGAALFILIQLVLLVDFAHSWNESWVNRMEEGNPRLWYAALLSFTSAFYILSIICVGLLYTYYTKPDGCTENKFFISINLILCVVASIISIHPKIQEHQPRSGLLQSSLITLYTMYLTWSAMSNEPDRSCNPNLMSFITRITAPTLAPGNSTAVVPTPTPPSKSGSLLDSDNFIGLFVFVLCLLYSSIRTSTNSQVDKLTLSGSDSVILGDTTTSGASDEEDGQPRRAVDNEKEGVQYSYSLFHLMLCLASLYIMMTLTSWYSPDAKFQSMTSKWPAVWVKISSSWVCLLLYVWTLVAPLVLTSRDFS
UniProt Q9UKL0, sequence (Q9UKL0 whole entry, looked up): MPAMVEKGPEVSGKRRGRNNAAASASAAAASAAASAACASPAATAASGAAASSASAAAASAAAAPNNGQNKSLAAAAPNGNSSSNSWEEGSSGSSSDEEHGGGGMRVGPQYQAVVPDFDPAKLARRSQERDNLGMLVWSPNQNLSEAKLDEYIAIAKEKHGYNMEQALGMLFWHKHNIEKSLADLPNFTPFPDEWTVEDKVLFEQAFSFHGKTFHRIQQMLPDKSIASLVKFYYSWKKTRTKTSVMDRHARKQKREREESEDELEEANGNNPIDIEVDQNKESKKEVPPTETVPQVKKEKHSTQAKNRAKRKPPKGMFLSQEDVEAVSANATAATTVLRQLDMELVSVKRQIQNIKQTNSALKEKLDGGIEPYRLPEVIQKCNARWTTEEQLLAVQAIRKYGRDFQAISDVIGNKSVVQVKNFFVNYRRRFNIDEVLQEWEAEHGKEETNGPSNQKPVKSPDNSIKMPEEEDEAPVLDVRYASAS
UniProt P61586, sequence (P61586 whole entry, looked up): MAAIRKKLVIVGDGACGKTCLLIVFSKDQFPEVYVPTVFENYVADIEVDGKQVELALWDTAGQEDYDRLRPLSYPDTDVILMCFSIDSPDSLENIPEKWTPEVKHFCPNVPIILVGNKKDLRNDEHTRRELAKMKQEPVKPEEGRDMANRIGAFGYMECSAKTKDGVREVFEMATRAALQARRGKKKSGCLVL
UniProt Q99643, sequence (Q99643 whole entry, looked up): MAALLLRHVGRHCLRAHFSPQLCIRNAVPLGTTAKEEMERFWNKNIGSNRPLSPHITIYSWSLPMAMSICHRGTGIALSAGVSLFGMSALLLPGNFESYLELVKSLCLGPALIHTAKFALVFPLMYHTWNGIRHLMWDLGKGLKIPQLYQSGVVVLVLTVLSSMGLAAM
UniProt Q8IXJ6, sequence (Q8IXJ6 whole entry, looked up): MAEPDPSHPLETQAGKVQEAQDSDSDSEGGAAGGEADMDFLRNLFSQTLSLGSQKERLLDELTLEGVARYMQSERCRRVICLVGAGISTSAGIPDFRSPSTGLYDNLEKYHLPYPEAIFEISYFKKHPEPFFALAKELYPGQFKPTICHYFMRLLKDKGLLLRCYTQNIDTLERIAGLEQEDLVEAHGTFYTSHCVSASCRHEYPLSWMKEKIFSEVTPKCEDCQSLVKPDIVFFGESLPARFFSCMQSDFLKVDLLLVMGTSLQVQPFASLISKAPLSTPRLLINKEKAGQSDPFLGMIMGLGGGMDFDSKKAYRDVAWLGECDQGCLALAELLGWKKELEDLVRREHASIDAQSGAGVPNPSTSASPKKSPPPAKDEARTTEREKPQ
UniProt Q5VZM2, sequence (Q5VZM2 whole entry, looked up): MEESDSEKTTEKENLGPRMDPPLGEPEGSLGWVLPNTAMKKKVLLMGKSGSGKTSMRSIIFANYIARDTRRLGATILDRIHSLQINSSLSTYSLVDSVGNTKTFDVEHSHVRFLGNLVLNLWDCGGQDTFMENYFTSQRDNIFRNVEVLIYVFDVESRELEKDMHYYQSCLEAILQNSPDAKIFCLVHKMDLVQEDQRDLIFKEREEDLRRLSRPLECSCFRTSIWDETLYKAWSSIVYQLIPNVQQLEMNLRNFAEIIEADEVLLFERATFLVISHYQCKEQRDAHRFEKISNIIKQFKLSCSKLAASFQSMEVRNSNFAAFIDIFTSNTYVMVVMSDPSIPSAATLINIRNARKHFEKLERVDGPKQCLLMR
UniProt Q9BVS4, sequence (Q9BVS4 whole entry, looked up): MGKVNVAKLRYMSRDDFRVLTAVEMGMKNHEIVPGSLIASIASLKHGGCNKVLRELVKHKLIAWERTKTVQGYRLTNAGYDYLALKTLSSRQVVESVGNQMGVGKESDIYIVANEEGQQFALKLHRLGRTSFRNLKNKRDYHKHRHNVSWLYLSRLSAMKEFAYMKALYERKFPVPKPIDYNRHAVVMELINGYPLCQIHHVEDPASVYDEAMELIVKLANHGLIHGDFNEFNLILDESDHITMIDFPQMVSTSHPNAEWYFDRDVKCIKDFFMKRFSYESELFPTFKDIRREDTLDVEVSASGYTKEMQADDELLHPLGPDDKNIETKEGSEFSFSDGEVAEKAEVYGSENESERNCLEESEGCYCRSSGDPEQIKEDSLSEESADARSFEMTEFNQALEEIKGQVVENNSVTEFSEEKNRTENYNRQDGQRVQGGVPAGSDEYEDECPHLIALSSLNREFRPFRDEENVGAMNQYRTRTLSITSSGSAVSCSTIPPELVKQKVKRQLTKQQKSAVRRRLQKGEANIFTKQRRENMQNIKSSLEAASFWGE
UniProt Q9NTZ6, sequence (Q9NTZ6 whole entry, looked up): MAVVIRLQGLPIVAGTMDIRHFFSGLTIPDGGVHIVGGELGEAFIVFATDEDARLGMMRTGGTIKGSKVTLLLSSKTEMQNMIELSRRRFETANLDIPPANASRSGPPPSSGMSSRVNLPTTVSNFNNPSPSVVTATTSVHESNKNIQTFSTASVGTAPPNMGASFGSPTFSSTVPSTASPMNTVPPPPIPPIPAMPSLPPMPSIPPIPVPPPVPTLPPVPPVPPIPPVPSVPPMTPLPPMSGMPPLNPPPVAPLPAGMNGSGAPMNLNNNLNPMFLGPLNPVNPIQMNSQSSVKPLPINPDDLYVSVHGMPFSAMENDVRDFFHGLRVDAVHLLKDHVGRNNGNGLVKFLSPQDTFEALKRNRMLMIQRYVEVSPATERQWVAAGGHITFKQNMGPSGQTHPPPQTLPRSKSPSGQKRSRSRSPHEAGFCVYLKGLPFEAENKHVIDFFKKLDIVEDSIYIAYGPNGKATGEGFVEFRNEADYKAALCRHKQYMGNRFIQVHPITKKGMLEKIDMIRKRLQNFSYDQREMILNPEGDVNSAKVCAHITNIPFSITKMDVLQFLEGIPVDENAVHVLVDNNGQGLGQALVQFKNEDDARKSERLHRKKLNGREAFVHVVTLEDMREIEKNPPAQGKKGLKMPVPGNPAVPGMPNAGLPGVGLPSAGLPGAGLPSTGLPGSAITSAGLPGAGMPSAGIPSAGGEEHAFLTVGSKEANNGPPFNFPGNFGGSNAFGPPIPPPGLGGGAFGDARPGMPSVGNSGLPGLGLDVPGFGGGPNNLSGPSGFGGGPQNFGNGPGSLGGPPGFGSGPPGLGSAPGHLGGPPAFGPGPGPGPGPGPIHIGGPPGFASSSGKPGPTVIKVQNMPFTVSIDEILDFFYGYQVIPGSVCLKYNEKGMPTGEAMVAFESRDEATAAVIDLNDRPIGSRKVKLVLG
UniProt P60602, sequence (P60602 whole entry, looked up): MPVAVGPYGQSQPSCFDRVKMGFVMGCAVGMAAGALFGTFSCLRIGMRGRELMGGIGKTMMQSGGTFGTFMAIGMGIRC

Target | log2 fold change (erlotinib) | log2 fold change [1] | log2 fold change [2] | log2 fold change [3] | log2 fold change [4] | log2 fold change [5] | log2 fold change [6] | log2 fold change [7] | log2 fold change [8] | log2 fold change [9]
RCC1 isoform 2 (UniProt P18754) | 0.158 | 0.195 | 0.11 | 0.03 | 0.105 | -0.004 | -0.003 | 0.018 | -0.09 | 0.011
RRP36 (UniProt Q96EU6) | -0.192 | -0.147 | -0.586 | -0.005 | -0.133 | -0.06 | 0.019 | 0.012 | 0.045 | -0.146
RETREG3 (UniProt Q86VR2) | 0.004 | 0.072 | 0.037 | 0.031 | -0.053 | 0.07 | 0.062 | -0.087 | -0.029 | 0.032
SIRT2 (UniProt Q8IXJ6) | 0.03 | 0.055 | 0.001 | 0.054 | -0.113 | 0.017 | 0.051 | 0.029 | 0.025 | 0.016
RANBP2 (UniProt P49792) | -0.107 | 0.007 | 0.062 | 0.081 | 0.082 | 0.003 | -0.007 | -0.028 | 0.005 | 0
RPS3 (UniProt P23396) | -0.136 | -0.072 | -0.224 | 0.061 | -0.026 | -0.027 | -0.073 | -0.03 | 0.093 | -0.156
RIPK1 (UniProt Q13546) | 0.013 | -0.008 | -0.028 | 0 | 0.068 | -0.016 | 0.004 | 0.219 | 0.002 | -0.015
SEC16A isoform 5 (UniProt O15027) | 0.126 | -0.143 | -0.064 | 0.015 | 0.153 | -0.018 | 0.044 | 0.069 | 0.06 | 0.017
RAP2C (UniProt Q9Y3L5) | 0.021 | 0.119 | 0.205 | 0.01 | -0.097 | 0.026 | 0.026 | 0.167 | -0.008 | 0.034
ROMO1 (UniProt P60602) | 0.016 | -0.092 | 0.045 | -0.01 | -0.009 | 0.018 | 0.008 | 0.003 | 0.039 | 0.001
RTN4IP1 (UniProt Q8WWV3) | 0.016 | 0 | 0.041 | 0.066 | 0.048 | -0.08 | 0.014 | 0.027 | -0.064 | 0.074
SDHC (UniProt Q99643) | -0.017 | 0.033 | -0.015 | 0.033 | -0.013 | 0.17 | 0.104 | 0.102 | 0.008 | 0.02
REL (UniProt Q04864) | 0.076 | -0.013 | -0.007 | 0.003 | 0.024 | -0.037 | -0.029 | -0.013 | -0.082 | 0.01
RBM12 (UniProt Q9NTZ6) | 0.092 | 0.187 | 0.123 | -0.022 | 0.117 | -0.003 | -0.008 | 0.011 | -0.046 | 0.006
SERINC3 (UniProt Q13530) | -0.051 | 0.016 | -0.064 | 0.041 | -0.043 | 0.063 | 0.006 | 0.029 | 0.007 | 0.06
SCD (UniProt O00767) | 0.022 | -0.256 | 0.143 | -0.008 | 0.024 | 0.04 | -0.059 | -0.006 | 0.126 | 0.023
RBM8A (UniProt Q9Y5S9) | -0.021 | -0.014 | 0.012 | -0.008 | -0.076 | 0.024 | -0.069 | -0.035 | 0.025 | 0.003

Target | log2 fold change (erlotinib) | log2 fold change [1] | log2 fold change [2] | log2 fold change [3] | log2 fold change [4] | log2 fold change [5] | log2 fold change [6] | log2 fold change [7] | log2 fold change [8] | log2 fold change [9]
RCN3 (UniProt Q96D15) | 0.033 | 0.013 | 0.058 | 0.048 | 0.03 | -0.029 | -0.057 | -0.023 | 0.07 | -0.103
RAF1 isoform 2 (UniProt P04049) | -0.048 | 0.08 | -0.129 | 0.04 | 0.197 | 0.02 | 0.513 (active) | 0.01 | -0.121 | 0.022
RPS21 (UniProt P63220) | -0.045 | -0.062 | -0.071 | 0.017 | -0.056 | 0.079 | -0.066 | -0.027 | 0.033 | 0.017
RAB3IL1 (UniProt E9PK89) | -0.238 | -0.055 | 0.116 | -0.001 | 0.058 | 0.104 | -0.028 | 0.197 | -0.162 | 0.004
RPS6KA1 isoform 2 (UniProt Q15418) | -0.032 | 0.104 | -0.082 | 0.107 | 0.034 | 0.039 | -0.135 | -0.377 (active) | -0.093 | 0.023
RPRD1B (UniProt Q9NQG5) | -0.065 | 0.086 | 0.036 | 0.028 | 0.063 | 0.052 | 0.042 | -0.005 | 0.009 | -0.046
RNF14 (UniProt Q9UBS8) | -0.006 | 0.038 | 0.048 | 0.043 | 0.015 | -0.019 | 0.014 | -0.029 | 0.002 | 0.071
SH3GLB2 (UniProt Q9NR46) | 0.048 | 0.081 | -0.044 | -0.021 | 0 | 0.01 | -0.033 | -0.021 | -0.022 | -0.013
RRAGB (UniProt Q5VZM2) | -0.028 | 0.047 | 0.004 | 0.023 | -0.13 | 0 | 0.021 | 0.082 | -0.048 | 0.037
RCOR1 (UniProt Q9UKL0) | 0.033 | 0.069 | -0.043 | -0.056 | 0.134 | -0.013 | 0.076 | -0.011 | -0.006 | -0.043
SAAL1 (UniProt Q96ER3) | -0.044 | 0.028 | 0.046 | 0.022 | -0.033 | 0.125 | -0.041 | -0.007 | 0.042 | -0.03
RMC1 (UniProt Q96DM3) | 0.028 | 0.124 | 0.048 | 0.04 | 0.027 | -0.038 | 0.011 | -0.055 | 0.048 | -0.038
RIOK2 (UniProt Q9BVS4) | -0.081 | -0.064 | -0.149 | 0.097 | -0.043 | -0.055 | -0.01 | 0.055 | 0.035 | -0.209
RHOA (UniProt P61586) | 0.028 | -0.029 | 0.012 | -0.052 | -0.094 | -0.161 | 0.114 | 0.018 | -0.05 | 0.01
RPS3A (UniProt P61247) | -0.178 | -0.041 | -0.232 | 0.062 | -0.039 | -0.035 | -0.028 | 0 | 0.088 | -0.162
RTF2 (UniProt Q9BY42) | 0.026 | 0.063 | 0.035 | -0.049 | -0.049 | -0.023 | -0.035 | -0.02 | -0.074 | 0.045
